Values joined by “and” are separate entries in the source; they are usually repeats but may differ in a detail not shown here. Equal values may be shown once. About 1,100 (1.7%) of roughly 63,000 compounds were called active. The list comes from a sample in which actives are over-represented; it also holds similar structures and randomly drawn compounds. Potency and affinity values are given separately. Values without a mark were called inactive.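 Rule for the calls: active = compounds whose percent cytotoxicity in the single-dose primary screen, scaled between solvent and toxic-drug controls, exceeds 50; inactive = the rest.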

This assay in a line: viability loss of HPDE-C7K cells – cell-based, fluorescence, HTS, primary screen (AID 431).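 Note: 0% = DMSO solvent wells and 100% = doxorubicin-treated wells.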 The settings on record: HPDE-C7K KRASV12 cells, Alamar Blue viability, 48 h; at 10 µM; stronger effect = higher value.
Turning to `COc1ccc(C(=O)Oc2ccc(C(C)=O)cc2)c(OC)c1`, the cytotoxicity is 3.6%.

Consider `O=C(Nc1ccc(-n2cnnn2)cc1)C1CCC1`, for which the cytotoxicity was -4.6%.

For `Cc1ccc(S(=O)(=O)Nc2ccc3nc(N)sc3c2)cc1`, the cytotoxicity was 4.4%.

Regarding `O=S1(=O)C=C(Sc2nc3ccccc3s2)c2ccccc21`, the cytotoxicity is 107% (active).

For the compound `N#Cc1c(N)nc2c(c1N)CC(=O)N2c1ccccc1-c1ccccc1`, the cytotoxicity was 5.8%.

As for `C=C(C)COc1ccc(-c2[nH]ncc2Oc2ccccc2OCC)c(O)c1`, the cytotoxicity was 78.4% (active).

On to `Nc1nc(SCC(=O)N2CCCc3ccccc32)[nH]c(=O)c1-c1ccccc1`, for which the cytotoxicity is 2.5%.

`O=C(NCCN1C(=O)C2C3C=CC(C3)C2C1=O)Nc1ccc(Br)cc1` (stereo not drawn): the cytotoxicity is 8.1%.

As for `Cc1ccc(S(=O)(=O)C(C#N)c2nc3ccccc3nc2N2CC(C)OC(C)C2)cc1C` (stereo not drawn), the cytotoxicity was 76.5% (active).

For `Cn1cc(/C=N/n2cnc3scc(-c4ccc(Cl)cc4)c3c2=O)c2ccccc21`, the cytotoxicity is 77.5% (active).

`O=c1oc2ccccc2n1CCn1c2ccccc2c2nc3ccccc3nc21`: the cytotoxicity is 14.9%.

As for `CCOc1ccccc1NC(=O)CN(c1ccc(OC)cc1)S(=O)(=O)c1c(C)noc1C`, the cytotoxicity is 52.8% (active).

For `CC(C)NC(=O)CN1CCN(c2ncccn2)CC1`, the cytotoxicity was -7.7%.

`COc1ccc(N/C=C(\C#N)c2nc3ccccc3n2C)c(OC)c1`: the cytotoxicity is 44.3%.

On to `CCOC(=O)N1CCN(C(=O)c2ccc3c(c2)N(CC)CCS3)CC1`, for which the cytotoxicity is 1%.

Take `Cn1c(=O)c2[nH]cnc2n(-c2ccccc2)c1=O`: the cytotoxicity is -4.3%.

Take `CC1Cn2c(nnc2-c2cccc(N)c2)S1` (stereo not drawn): the cytotoxicity was -6.4%.

In the case of `COc1cccc(C=NCCNC(=O)c2nonc2N)c1O`, the cytotoxicity is -2.1%.

Consider `CCc1c(C)nc2ncnn2c1N1CCCC(C(=O)NCCc2ccccc2)C1` (stereo not drawn), for which the cytotoxicity is 2.2%.

In the case of `CCCCCCSC1=C(C#N)C(c2ccc(C)o2)CC(=O)N1` (stereo not drawn), the cytotoxicity was -6.9%.

Regarding `CCOc1ccccc1NC(=O)Cn1nnc(C(=O)Nc2ccccc2Cl)c1N`, the cytotoxicity is 3.6%.

Turning to `N=c1c2c(-c3ccccc3)c(-c3ccccc3)n(Cc3ccco3)c2ncn1CCN1CCOCC1`, the cytotoxicity is 32.6%.

On to `FC(F)(F)c1cccc(CN2CCCCCC2)c1`, for which the cytotoxicity is -5.3%.

On to `Cc1cc(NCCCN)nc(-c2ccccc2O)n1`, for which the cytotoxicity was 22.2%.

On to `O=C(O)c1cccc(S(=O)(=O)Nc2ccc3oc(=O)sc3c2)c1`, for which the cytotoxicity was 6.5%.

Take `CSC1=NCCN1C(=O)Cc1ccc(Cl)cc1`: the cytotoxicity is 3.5%.

With `COC(=O)c1ccccc1NS(=O)(=O)c1ccc2c3c(cccc13)C(=O)N2`, the cytotoxicity was 20.3%.

Regarding `Cc1cc2ccccc2c(=O)[nH]1`, the cytotoxicity is 3%.

Consider `CCOc1ccc(Nc2cc(C)nc(-n3nc(C)cc3C)n2)cc1`, for which the cytotoxicity is 40.7%.

Regarding `CC1CCN(c2nc3c(c(=O)[nH]c(=O)n3C)n2Cc2ccccc2Cl)CC1`, the cytotoxicity was 8.5%.

Turning to `CCn1c2c(c3cc(C(=O)O)ccc31)CCCC2=O`, the cytotoxicity is -19.1%.

Take `CN1CCN(CCC(=O)N2c3ccccc3Sc3ccc(Cl)cc32)CC1`: the cytotoxicity is 35.1%.

For `Cc1ccc(-c2n[nH]c(=O)c3ccccc23)cc1N`, the cytotoxicity is 1.4%.

For the compound `CC(C)CCNC(=O)CN(C(=O)CCC(=O)Nc1ccccn1)c1ccc2c(c1)OCO2`, the cytotoxicity is -9.3%.

Turning to `COc1ccc(OC)c(NS(=O)(=O)c2ccc(SC)cc2)c1`, the cytotoxicity is 30.3%.

`O=C(Nc1cccc2ccccc12)N1CCN(c2ccccc2)CC1`: the cytotoxicity was 10.4%.

Turning to `NC(=O)c1ccc(N2CCCCC2)c(N2C(=O)C3C4C=CC(C4)C3C2=O)c1` (stereo not drawn), the cytotoxicity was 2.5%.

For the compound `CC(=O)c1cccc(NC(=O)CN(Cc2ccccc2)S(C)(=O)=O)c1`, the cytotoxicity was -3.4%.

As to `CCN(c1ccccc1)S(=O)(=O)c1ccc(C(=O)Nc2nnc(COC)o2)cc1`, the cytotoxicity is 44.5%.

With `Cn1c(NC(=O)c2cccnc2)nc2ccccc21`, the cytotoxicity was 0.4%.

Consider `COc1ccc2c(c1)Sc1ccccc1N2CCN(C)C`, for which the cytotoxicity was 27.8%.

Consider `CC(C)C(NS(=O)(=O)c1ccc2c(c1)oc(=O)n2C)C(=O)N1CCN(Cc2ccccc2)CC1` (stereo not drawn), for which the cytotoxicity is 7.1%.

Consider `C=CCn1cnc2c(c1=O)c1nc3ccccc3nc1n2/N=C/c1cccc(OC)c1OC`, for which the cytotoxicity is 59.6% (active).

Turning to `CCN(CC)S(=O)(=O)c1cc(C(=O)Oc2ccccc2OC)ccc1OC`, the cytotoxicity was 2.8%.

With `O=C1c2oc3ccc(F)cc3c(=O)c2C(c2ccc(F)cc2)N1CCCN1CCOCC1` (stereo not drawn), the cytotoxicity is -15.7%.

As for `COC(=O)COc1ccc(NC(=O)C2CCCO2)cc1` (stereo not drawn), the cytotoxicity was -3%.

Turning to `Cc1cc(C)n(-c2nnc(C)n2/N=C/c2ccccc2OCc2ccccc2Cl)n1`, the cytotoxicity is 43.9%.

For the compound `Cc1occc1C(=O)Nc1cccc(C(=O)NCc2ccccc2)c1`, the cytotoxicity was -17.7%.

As to `CCN(CC)S(=O)(=O)c1ccc(OC(C)C)nc1`, the cytotoxicity is -11.5%.

As to `O=C(CCCn1c(=S)[nH]c2ccccc2c1=O)NCc1ccco1`, the cytotoxicity was -11%.

`CCOC(=O)C(Cc1ccccc1)NC(=O)CCc1c(C)nc2ncnn2c1C` (stereo not drawn): the cytotoxicity was -0.7%.

In the case of `Cc1n[nH]c(=O)nc1NCc1ccccc1`, the cytotoxicity is -17%.

As for `COC(=O)CCC(=O)Nc1sc2c(c1C#N)CCCC2`, the cytotoxicity was -6.7%.

Regarding `COc1ccc(OC)c(Nc2nc(-c3ccc(O)c(O)c3)cs2)c1`, the cytotoxicity is 59.5% (active).

As to `Cc1nc(SCC#N)c2c3c(sc2n1)CCC3`, the cytotoxicity was -15.5%.

As to `Oc1ccc(-c2[nH]ncc2-c2ccc(Cl)cc2)c(O)c1`, the cytotoxicity is 49.9%.

Turning to `Cc1c(NC(=O)Nc2cccc(Cl)c2)c(=O)n(-c2ccccc2)n1C`, the cytotoxicity is -10.4%.

Turning to `Cc1oc(-c2cccs2)nc1CS(=O)CC(=O)NCCCOC(C)C` (stereo not drawn), the cytotoxicity is -12.2%.

Turning to `Cc1nnc(NC(=O)CSc2nnc(CNC(=O)c3ccccc3)n2-c2ccccc2)s1`, the cytotoxicity is -0.6%.

On to `Cc1nc(NC2=NCN(Cc3cccnc3)CN2)nc2ccccc12`, for which the cytotoxicity was 6.2%.

As to `Nc1c(S(=O)(=O)c2cccc(Cl)c2)c2nc3ccccc3nc2n1/N=C/c1ccc(O)c(O)c1`, the cytotoxicity is 126% (active).

In the case of `Cc1noc(C)c1COC(=O)c1ccc2c(c1)OCCO2`, the cytotoxicity is 4.7%.

With `COc1cc2nc(N3CCN(C(=O)C4CCCO4)CC3)nc(N)c2cc1OC` (stereo not drawn), the cytotoxicity is -6.8% and -0.8%.

Regarding `Cn1nnnc1SCCNC/C=C/c1ccccc1`, the cytotoxicity is 14.4%.

Take `CCOc1ccc(CNC(=O)NS(=O)(=O)c2ccc(OC)cc2)cc1`: the cytotoxicity was -11.3%.

Consider `CCCCc1ccc(NC(=O)OC)cc1`, for which the cytotoxicity is -10.3%.

With `C=CCn1c(C)cc(C(=O)CSc2nnc(Cc3ccccc3)o2)c1C`, the cytotoxicity was -7.3%.

As to `COc1cccc(C2C=C(c3ccc(Br)s3)Nc3ncnn32)c1OC` (stereo not drawn), the cytotoxicity was -7.6%.

On to `CN1/C(=C\P(=O)(N(C)C)N(C)C)C(C)(C)c2ccccc21`, for which the cytotoxicity is -1.6%.

Turning to `COc1cc(C(=O)Nc2ccc(NC(=O)c3ccco3)nc2)cc(OC)c1OC`, the cytotoxicity was -3.4%.

Turning to `CCc1nc(N2CCCC2)c(C#N)c2c1CCCC2`, the cytotoxicity was -11.1%.

As for `COc1ccc(CNC(=O)c2cc(-c3ccco3)on2)cc1`, the cytotoxicity was -5.9%.

Regarding `Fc1cccc2sc(Nc3nnc(-c4ccco4)o3)nc12`, the cytotoxicity was 29.2%.

In the case of `O=C(NCc1ccc2c(c1)OCO2)c1ccc(-c2ccc(Cl)cc2)o1`, the cytotoxicity was 61.3% (active).

Regarding `O=C(NCc1ccccn1)Nc1ccc(Cl)c(Cl)c1`, the cytotoxicity was 1.8%.

For the compound `CCOC(=O)c1ccc(N2CC(O)=C(c3nc4ccccc4c(=O)[nH]3)C2=N)cc1`, the cytotoxicity was 51.4% (active).

On to `CCN1CCN(c2ccc(NC(=O)c3cccc4ncccc34)cc2)CC1`, for which the cytotoxicity was -12.5%.

Turning to `CCCOc1ccccc1C1CC(=O)Nc2cc3c(cc21)OCCO3` (stereo not drawn), the cytotoxicity was 73.4% (active).

Consider `O=C1c2ccccc2C(=O)N1CCN1CCOCC1`, for which the cytotoxicity is -1.3%.

Regarding `COc1ccccc1C1CC(=O)Nc2cc3c(cc21)OCCO3` (stereo not drawn), the cytotoxicity is 63.8% (active).

Consider `CSc1nc(SCC(=O)NCc2ccco2)c2c3c(sc2n1)CN(C)CC3`, for which the cytotoxicity was 4.2%.

`COc1ccccc1C1=NOC(Cn2c(=O)c3c(ncn3C)n(C)c2=O)C1` (stereo not drawn): the cytotoxicity is -17.3%.

As for `O=P(O)(CCc1ccccc1)CN1CCCCC1`, the cytotoxicity was 2.1%.

Consider `N#Cc1nc(COc2ccccc2)oc1NCCN1CCOCC1`, for which the cytotoxicity is -18.1%.

Regarding `CCOCC(=O)Nc1nc2ccc(OCC)cc2s1`, the cytotoxicity is 4.3%.

Regarding `OC1(c2cccc(C(F)(F)F)c2)CCN(c2ncnc3c2[nH]c2ccccc23)CC1`, the cytotoxicity was 124% (active).

`Oc1c(CN2CCOCC2)cc(COCc2ccccc2)c2cccnc12`: the cytotoxicity was 30.7%.

As for `COc1ccc2c(c1)N1CCN=C1N2C`, the cytotoxicity is -12%.

Consider `CCC(C)(C)n1nnnc1C(c1cc2ccc(C)cc2[nH]c1=O)N(Cc1cccnc1)Cc1ccco1` (stereo not drawn), for which the cytotoxicity was 14.1%.

Turning to `Cc1ccc2cc(CN(Cc3ccc(F)cc3)Cc3nnnn3C3CCCC3)c(=O)[nH]c2c1`, the cytotoxicity is 31.6%.

On to `COCCn1nnnc1SCC(=O)N1CCCCC1`, for which the cytotoxicity is -12.2%.

As to `Cc1nc2nc(Cc3ccccc3)nn2c(C)c1Cl`, the cytotoxicity was 0.4%.

On to `CCCCN(Cc1ccccc1)c1ncnc2nc[nH]c12`, for which the cytotoxicity is 6.8%.

Source of the values: PubChem BioAssay AID431 (Sanford-Burnham Center for Chemical Genomics, 2006).
